According to PubChem BioAssay (NCATS):
Inconclusive results are not listed. A number with no mark means an inactive call. The call rests on the fitted dose curve; in most records, active means well fitted inhibition curve with a large enough effect; inconclusive means small, poorly fitted or top-dose-only effect; inactive means no such curve, though single readings can be large or run the other way.

What follows are molecules tested against Retinaldehyde dehydrogenase 3 (Homo sapiens) (UniProt P47895) (assay: qHTS for Inhibitors of the Aldehyde Dehydrogenase Family (ALDH1A3) Primary screen (AID 2061315;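 further: plate controls were DMSO vehicle for no effect and reference inhibitor for full effect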)). Settings: ALDH inhibition qHTS; series mostly up to 56 µM; activity change, negative = inhibition: at the top concentration.

Structure (SMILES) | activity change, negative = inhibition [%]
CCOc1ccc(CCNC(=O)Cc2ccccc2)cc1OCC | 10
COc1ccc(C[C@H](C(=O)O)N2C(=O)c3ccc(C(=O)O)cc3C2=O)cc1 | 1.22
O=C(Nc1ccc(S(=O)(=O)Nc2nccs2)cc1)C1CCC2(CCC2)CC1 | 14.5
CC(=O)Nc1sc2c(c1-c1nc(-c3ccccc3)cs1)CCN(C(C)C)C2 | -12.9
Cc1ccc(OCCn2c(CCNC(=O)c3ccc(C#N)cc3)nc3ccccc32)cc1 | 2.95
CNc1oc(-c2cccc3ccccc23)nc1C(=O)OC | 0.385
NC(=O)C1CCN(c2nc(-c3ccc(C(F)(F)F)cc3)cs2)CC1 | 6.23
COc1ccc(C(=O)Nc2nc(-c3ccccc3)cs2)c(OC)c1 | -1.82
CCOc1ccc(CCNC(=O)c2cc3ccccc3n2Cc2cc(C)cc(C)n2)cc1OCC | -3.35
O=C1CCCC2=C1C(c1[nH]ncc1Cl)N=C(Nc1nc3cc([S+](=O)([O-])N4CCOCC4)ccc3o1)N2 (configuration not stated) | 12.5
O=C(Nc1ccc(Cl)c(Cl)c1)Nc1nnc(-c2ccc(F)cc2)s1 | 2.14
O=C(Nc1ccc(Br)cc1)Nc1nnc(-c2ccncc2)s1 | -9.89
CC(=O)c1cccc(-c2ccc(-c3nc4ccccc4c(=O)[nH]3)o2)c1 | -0.0563
CCOc1ccc(CCNC(=O)c2cc3sccc3n2C)cc1OCC | -2.39
NS(=O)(=O)c1ccc(Nc2nc(-c3ccccc3)cs2)cc1 | -0.0312
Cc1ccc(S(=O)(=O)Nc2ccc(C(=O)Nc3nc(-c4ccc(Cl)cc4)cs3)cc2)cc1 | -0.776
Cn1nnnc1Sc1ncnc2scc(-c3cccc([N+](=O)[O-])c3)c12 | -6.49
